Assay results as given in PubChem BioAssay.
Calls of active or inactive are those of the source.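 How the source made its calls, unless noted: active means visually confirmed hit in the image check and inhibition above 20%; inconclusive means visually confirmed hit but inhibition not above 20%; inactive means no visual hit in the image check.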

What was measured:
[1] = inhibitors of TNFa-induced NFkB p65 translocation, primary screen, imaging, HUVEC, MLSMR starter and 10KST1 sets (AID 438;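 active means inhibition above 20% together with a positive visual image hit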;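 further: compound added about 3h40 before a 20 min TNFalpha stimulation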;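 on inhibition: signal is the nuclear over cytoplasmic p65 intensity ratio per well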); conditions: HUVEC TNFa-induced p65 nuclear translocation; cell count: measured here: nuclei count (cytotoxicity indicator), at 2.08 µM; inhibition: at 2 µM, stronger effect = higher value, 0% TNFa-plus-vehicle, 100% no-TNFa wells
[2] = inhibitors of mutant huntingtin aggregation, primary screen, imaging, exon1htt(103Q)mCFP cells, high-content imaging (AID 483;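 active means visual image review flags a hit and inhibition of aggregation exceeds 20%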;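 further: compound exposure lasted 3 days before fixation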;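 on nuclei count: percent of the per-plate median nuclei count of sample wells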); conditions: exon1htt(103Q)mCFP cell line, aggregate imaging, at 2 µM; inhibition of aggregation: stronger effect = higher value; nuclei count: measured here: cell count, toxicity
[3] = inhibitors of E-selectin induction by TNFa, primary screen, imaging, HUVEC, immunofluorescence, MLSMR starter and 10KST1 sets (AID 487); conditions: HUVEC TNFalpha-induced E-selectin immunofluorescence imaging, at 2 µM; inhibition: stronger effect = higher value; nuclei count: measured here: cell number, toxicity;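 on inhibition: signal is fraction of cell area covered by stained E-selectin grains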;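 on nuclei count: 100% = median nuclei count of all wells on the same plate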
[4] = target: Voltage-gated potassium channel subunit beta-2 (Rattus norvegicus) (UniProt P62483); experiment: KvBeta enzyme negative modulators, primary screen, biochemical, NADPH fluorescence (AID 622;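 active means fluorescence slope higher than the sample average by over 3 SD, cut at about -0.22 in these data, passing the limit was not always enough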;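 further: slope of raw intensity against log time taken from 70 to 1610 s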); conditions: recombinant KvBeta, 4-cyanobenzaldehyde reduction, at 10 µM, stronger effect = higher value
[5] = target: Voltage-gated potassium channel subunit beta-2 (Rattus norvegicus) (UniProt P62483); experiment: KvBeta positive modulators, primary screen, biochemical, NADPH fluorescence (AID 623;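 active means NADPH fluorescence slope more negative than the mean of all samples by about 3 SD, 99.7% confidence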;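 further: fluorescence intensity change per second fitted from 20 to 320 s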); conditions: Recombinant KvBeta, NADPH fluorescence decrease slope, 10 min; at 10 µM; stronger effect = lower value
[6] = target: Alpha-2C adrenergic receptor (Homo sapiens) (UniProt P18825); experiment: modulators of alpha2C/GIRK thallium flux, primary screen, cell-based, HEK293 alpha2C/GIRK1/2 (AID 624;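 active means fluorescence slope after compound addition differing from the mean of all screened samples at 99.7% confidence, in either direction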;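 further: slope of fluorescence ratio to pre-addition baseline per second over 15 to 24 s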); conditions: thallium flux BTC fluorescence, at 10 µM, actives lie on both sides
[7] = inhibitors of Sendai virus-induced IRF3 signaling, primary screen, TLR/RLR signaling modifier project, cell-based, Sendai virus stimulus, luciferase, 10K MLSCN set (AID 602276;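 active means inhibition at or above 50% at 10 µM; inactive means inhibition below 50%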;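 further: firefly luciferase from ISG56 promoter only with Renilla not read in this screen; 0% = Sendai virus plus DMSO and 100% = medium plus DMSO without virus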); conditions: HEK293 RL24 IRF3 luciferase reporter, at 10 µM, stronger effect = higher value
[8] = inhibitors of poly I:C-induced TLR3 signaling, primary screen, cell-based, poly I:C stimulus, luciferase, 10K MLSCN set (AID 602277;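 active means inhibition of the reporter signal at or above 50%; inactive means inhibition below 50%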); conditions: HEK293-TLR3 RL24 IRF3 luciferase reporter, at 10 µM, stronger effect = higher value

Chain of Alpha-2C adrenergic receptor (Homo sapiens) (P18825 whole entry, looked up): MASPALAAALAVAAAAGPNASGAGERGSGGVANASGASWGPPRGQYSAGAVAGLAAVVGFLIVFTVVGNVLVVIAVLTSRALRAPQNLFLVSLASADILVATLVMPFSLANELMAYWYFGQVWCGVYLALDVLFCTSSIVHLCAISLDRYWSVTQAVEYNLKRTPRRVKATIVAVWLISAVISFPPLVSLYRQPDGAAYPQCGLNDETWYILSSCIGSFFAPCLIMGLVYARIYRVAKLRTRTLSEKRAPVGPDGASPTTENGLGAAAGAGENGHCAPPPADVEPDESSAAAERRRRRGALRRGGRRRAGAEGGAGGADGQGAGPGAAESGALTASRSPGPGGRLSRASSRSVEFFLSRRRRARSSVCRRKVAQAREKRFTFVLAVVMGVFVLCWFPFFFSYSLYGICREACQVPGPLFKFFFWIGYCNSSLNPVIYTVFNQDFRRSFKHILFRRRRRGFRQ
Chain of Voltage-gated potassium channel subunit beta-2 (Rattus norvegicus) (P62483 whole entry, looked up): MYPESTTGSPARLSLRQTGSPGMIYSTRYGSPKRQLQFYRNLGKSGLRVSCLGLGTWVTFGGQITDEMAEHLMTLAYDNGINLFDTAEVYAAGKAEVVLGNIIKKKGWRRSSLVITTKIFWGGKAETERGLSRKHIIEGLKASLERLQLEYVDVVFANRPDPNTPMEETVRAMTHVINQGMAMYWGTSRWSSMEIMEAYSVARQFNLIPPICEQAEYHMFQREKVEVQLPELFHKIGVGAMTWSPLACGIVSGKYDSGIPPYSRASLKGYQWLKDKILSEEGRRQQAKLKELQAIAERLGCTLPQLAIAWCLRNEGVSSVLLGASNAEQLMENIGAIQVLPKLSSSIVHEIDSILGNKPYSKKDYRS

SMILES	cell count [1]	inhibition [1]	inhibition of aggregation [2]	nuclei count [2] [%]	inhibition [3]	nuclei count [3] [%]	fluorescence slope [4]	NADPH fluorescence slope [5]	slope [6]	inhibition [7]	inhibition [8]
O=C1CC(c2cccnc2)c2cc3c(cc2N1)OCO3 (stereo not drawn)	451	-1.2% (inactive)	-3.3% (inactive)	104	-79.3% (inactive)	102	-0.527 (inactive)	-6.9e-06 (inactive)	0.00697 (inactive)	0.756% (inactive)	25% (inactive)
CC(=O)Nc1ccccc1-c1nc2ccc(C(=O)N3CCN(c4ccccc4)CC3)cc2[nH]c1=O	617	14.7% (inactive)	-6.6% (inactive)	96.8	-3.1% (inactive)	110	-0.489 (inactive)	-4.7e-05 (inactive)	0.00656 (inactive)	5.92% (inactive)	-0.673% (inactive)
COc1ccc(-n2c(Cc3cccn3C)nnc2SCC(=O)Nc2cccc(Cl)c2)cc1	583	36.1% (active)	22.4% (inactive)	85.2	1.8% (inactive)	116	-0.609 (inactive)	1.6e-05 (inactive)	0.00706 (inactive)	-2.83% (inactive)	19.5% (inactive)
COc1ccccc1CCNC(=O)C1CCCO1 (stereo not drawn)	665	-8.8% (inactive)	-27.9% (inactive)	118	-45.2% (inactive)	98.9	-0.401 (inactive)	-1.9e-05 (inactive)	0.00423 (inactive)	0.904% (inactive)	-9.53% (inactive)
O=C(CN1CCN(c2nc(-c3ccccc3)cs2)CC1)Nc1ccc2c(c1)OCO2	529	-11.3% (inactive)	-0.3% (inactive)	106	-77.7% (inactive)	146	-0.518 (inactive)	1.7e-05 (inactive)	0.00563 (inactive)	-2.24% (inactive)	-3.31% (inactive)
CCOC(=O)N1CCN(C(=O)c2ccc(CS(=O)(=O)c3ccc(OC)cc3)o2)CC1	516	2% (inactive)	-23.5% (inactive)	90.7	8.5% (inactive)	133	-0.39 (inactive)	2.2e-05 (inactive)	0.0059 (inactive)	14.8% (inactive)	23.8% (inactive)
CC(C)(C)c1ccc2c(c1)OCC(C(=O)O)O2 (stereo not drawn)	448	2% (inactive)	-7.2% (inactive)	110	14.6% (inactive)	90.7	-0.547 (inactive)	5.5e-05 (inactive)	0.00589 (inactive)	-8.63% (inactive)	4.32% (inactive)
c1nc(NCC2(N3CCOCC3)CCCCC2)c2ccsc2n1	303	17.8% (inactive)	-2.2% (inactive)	93	20.6% (inactive)	87.7	-0.612 (inactive)	-1e-05 (inactive)	0.00518 (inactive)	-0.86% (inactive)	23.1% (inactive)
Cn1c(=O)cc(OCCCC(=O)N2CCCCC2)c2ccccc21	372	8.3% (inactive)	-21.8% (inactive)	96.2	-22.3% (inactive)	112	-0.578 (inactive)	1.8e-05 (inactive)	0.00683 (inactive)	-4.34% (inactive)	36.6% (inactive)
COc1ccc(C(c2sc3nc(C)nn3c2O)N2CCCCC2)cc1 (stereo not drawn)	639	-6.4% (inactive)	-33.8% (inactive)	114	-42.5% (inactive)	108	-0.603 (inactive)	-4.6e-05 (inactive)	0.00737 (inactive)	8.51% (inactive)	27.4% (inactive)
Cc1cc(NC(=O)CSc2nccn2-c2ccc(Cl)cc2)no1	505	4.2% (inactive)	-6.1% (inactive)	106	-65.5% (inactive)	120	-0.554 (inactive)	-8.5e-06 (inactive)	0.00588 (inactive)	-5.68% (inactive)	-15.6% (inactive)
CCOc1ccc(C2C(C(=O)OC)=CN(CCOC)C=C2C(=O)OC)cc1	298	6% (inactive)	-3.4% (inactive)	105	-6% (inactive)	110	-0.141 (inactive)	-8.2e-06 (inactive)	0.00651 (inactive)	-9.2% (inactive)	7.51% (inactive)
Cn1c(C(=O)NCCCN2CCN(c3ccc(F)cc3)CC2)cc2c(=O)n(C)c3ccccc3c21	655	1.1% (inactive)	6.5% (inactive)	107	-73.4% (inactive)	118	-0.42 (inactive)	-6.1e-05 (inactive)	0.00607 (inactive)	6.19% (inactive)	39.1% (inactive)
CC1CCCCC1NC(=O)Cn1ncc2ccccc21 (stereo not drawn)	827	-6.9% (inactive)	10.9% (inactive)	94	-81.1% (inactive)	123	-0.555 (inactive)	-4.8e-05 (inactive)	0.00699 (inactive)	11.9% (inactive)	34.8% (inactive)
CCOc1ccc(NC2c3ccccc3C(=O)N2Cc2ccco2)cc1 (stereo not drawn)	695	-6.7% (inactive)	6.4% (inactive)	47.6	-23.8% (inactive)	91.8	-0.6 (inactive)	1.5e-05 (inactive)	0.00369 (inactive)	-13.3% (inactive)	-22.8% (inactive)
COc1ccccc1C(=O)Nc1ccc(N2CCN(Cc3ccccc3)CC2)cc1	690	12% (inactive)	23.2% (inactive)	95.9	19.4% (inactive)	97	-0.611 (inactive)	-1.3e-06 (inactive)	0.00369 (inactive)	9.6% (inactive)	-11% (inactive)
CCN1CCN(CCCNC(=O)c2cc3sccc3n2CC)CC1	605	11% (inactive)	-0.9% (inactive)	105	37.9% (inactive)	108	-0.586 (inactive)	-3.5e-05 (inactive)	0.00699 (inactive)	-14.9% (inactive)	15.5% (inactive)
NC(=O)C1(N2CCCCC2)CCN(C(=O)Nc2ccccc2C(F)(F)F)CC1	312	-3.2% (inactive)	14.4% (inactive)	91.9	-133% (inactive)	142	-0.445 (inactive)	6.2e-06 (inactive)	0.00567 (inactive)	11.1% (inactive)	31.2% (inactive)
Cc1ccc(-c2cn3cccnc3n2)cc1NC(=O)c1ccc(Br)o1	420	4.7% (inactive)	30.5% (inactive)	66.8	-274% (inactive)	103	-0.0541 (active)	1.6e-06 (inactive)	0.00595 (inactive)	-11.9% (inactive)	-53% (inactive)
Nc1[nH]nc2nc(N3CCCC3)nc(-c3ccccc3)c12	341	-9.5% (inactive)	20.6% (inactive)	60.5	-53% (inactive)	117	-0.477 (inactive)	-3.4e-05 (inactive)	0.00548 (inactive)	11.8% (inactive)	18.8% (inactive)
O=c1c2cc3ccccc3n2cnn1Cc1ccccc1F	345	-8.5% (inactive)	29.9% (inactive)	89.6	-105% (inactive)	108	-0.51 (inactive)	3.1e-05 (inactive)	0.00758 (inactive)	-21.7% (inactive)	-7.8% (inactive)
Oc1ccc(C=Nc2cccc3ncccc23)c(O)c1	682	-40.5% (inactive)	-10% (inactive)	111	-138% (inactive)	118	-0.483 (inactive)	-2.5e-05 (inactive)	0.00472 (inactive)	11.3% (inactive)	17.3% (inactive)
COC(=O)CN1C(=O)C(O)(CC(=O)c2ccc(C)cc2)c2cc(Br)ccc21 (stereo not drawn)	612	2.9% (inactive)	-6% (inactive)	94.5	-49.2% (inactive)	113	-0.436 (inactive)	-4.5e-05 (inactive)	0.00497 (inactive)	4.14% (inactive)	-1.15% (inactive)
COc1ccc(CCNc2oc(-c3ccco3)nc2C#N)cc1	560	15.1% (inactive)	0.7% (inactive)	103	35.2% (inactive)	84.1	-0.605 (inactive)	-3.5e-05 (inactive)	0.00388 (inactive)	-0.514% (inactive)	-18.9% (inactive)
CC(C)CC(=O)N1CCN(S(=O)(=O)c2ccc(F)cc2)CC1	662	7.7% (inactive)	-7.6% (inactive)	105	34.7% (inactive)	86.5	-0.401 (inactive)	2e-05 (inactive)	0.00623 (inactive)	-4.5% (inactive)	-11.7% (inactive)
Cn1nnnc1SCC(=O)N1CCN(c2ccccc2)CC1	400	-0.2% (inactive)	7% (inactive)	97.4	-49.9% (inactive)	97.6	-0.362 (inactive)	-4.2e-05 (inactive)	0.00625 (inactive)	11.7% (inactive)	27.5% (inactive)
Cn1c(C(=O)NCCC2=CCCCC2)cc2c(=O)n3ccccc3nc21	261	31.6% (active)	5.6% (inactive)	92.2	46.7% (inactive)	71.3	-0.128 (active)	1.2e-05 (inactive)	0.00542 (inactive)	-27.5% (inactive)	-62% (inactive)
Cc1cc(N2C(=O)C(O)=C(C(=O)c3ccc(C)o3)C2c2cccs2)no1 (stereo not drawn)	257	-3.6% (inactive)	13.3% (inactive)	75.8	12% (inactive)	103	-0.42 (inactive)	-1.8e-05 (inactive)	0.00606 (inactive)	-1.8% (inactive)	-26.2% (inactive)
